KB-3-1 tox – qHTS assay for MDR1-selective chemotherapeutics: Primary screen using the parental adenocarcinoma cell KB-3-1; KB-3-1 viability, CellTiter-Glo ATP luminescence, 72 h; Potency, µM (series often up to 46.1 µM), hits mostly cytotoxic; 1.4% of 400,000 active; further: on the % scale 0 is the no-effect control and ±100 the full control effect; nearly all actives have a fitted effect of over 60% in size
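Cells are dispensed, compounds pinned in, plates held at 37 °C for 72 h, then CellTiter-Glo is added and luminescence read after 10 minutes. Cell line: parental KB-3-1 in phenol-red-free DMEM, 10% FBS.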
KB-V1 MDR tox – qHTS assay for MDR1-selective chemotherapeutics: Primary screen using the drug-selected MDR subline cells KB-V1. KB-V1 MDR cells viability, CellTiter-Glo, 72 h. Potency, µM (doses to about 46.1 µM), most hits filed as cytotoxic. 3.4% of 400,000 active. AID 1347076, 2019; further: on the % scale 0 is the no-effect control and ±100 the full control effect; nearly all actives have a fitted effect of over 60% in size
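Cells of the MDR subline KB-V1 are plated, dosed with compound at multiple concentrations, and incubated 72 h at 37 degrees C; CellTiter-Glo is then added and luminescence read after 10 min.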
ATXN2 expr inh – Primary qHTS for Inhibitors of ATXN expression. Potency, µM (doses to about 57 µM), for the others: at the highest dose activity change, negative = inhibition, usual class: inhibitors. HEK-293 ATXN2-luciferase reporter, luminescence, 24 h. 0.72% of 360,000 active; further: on the % scale 0 is the no-effect control and ±100 the full control effect; nearly all actives have a fitted effect of over 55% in size
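qHTS (up to 57 uM final) was run with 24 h compound exposure of reporter cells at 37 °C. Each well was multiplexed: SteadyGlo luminescence measured ATXN2-luciferase expression after a fluorogenic Gly-Phe-AFC viability readout (25 uM final).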
TGFb SMAD3 inh – qHTS for Inhibitors of TGF-b; HepG2 CAGA-GFP TGF-b/SMAD3 reporter, GFP fluorescence, 18 h; TGF-beta stimulated, 500 pg/mL final; Potency, µM (top dose mostly 46.1 µM), without a hit: at the highest dose activity, negative = inhibition, usual class: inhibitors; 1.2% of 410,000 active; further: on the % scale 0 is the no-effect control and ±100 the full control effect; nearly all actives have a fitted effect of over 65% in size
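Per well, imaged GFP fluorescence of HEPG2 CAGA-GFP cells gives the signal; cells get compound, then TGF-beta (500 pg/mL final), 18 h at 37 degrees C; %Activity versus -TGF-beta and +DMSO controls.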
HepG2 tox – qHTS for Inhibitors of TGF-b: Cytotox Counterscreen; AID 588856, 2011; Potency, µM (series often up to 46.1 µM), for inactives: at the top dose activity change, negative = cytotoxicity, usual class: cytotoxic; 0.76% of 410,000 active; HepG2 CAGA-GFP viability, ATP luminescence, 18 h
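CellTiter-Glo luminescence gave cytotoxicity after 18 hours at 37 degrees C. The cells were HepG2 CAGA-GFP in 1% FBS DMEM, stimulated with 500 pg/mL TGF-beta after compound addition. %Activity was normalised to no-cell wells (complete cell-killing) and DMSO (no toxicity), and curves were fitted and classified.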
ATXN viability – Viability Counterscreen for Primary qHTS for Inhibitors of ATXN expression | S2 cells (HEK-293 line with an ATXN2-luciferase reporter) viability, CellTiter-Fluor protease fluorescence, 24 h | Potency, µM (doses to about 56.7 µM), most hits filed as cytotoxic | 0.49% of 400,000 active | AID 651635, 2014; further: nearly all actives have a fitted effect of over 40% in size
Numbers without * were called inactive; i = inactive; ? = inconclusive; · = no result shown; ! = not active in a repeat; [ ] = dose if it differs, or a comment. Rows were chosen to be rich in hits. Some 5.9% of all compounds tested hit in one or more screens of this group. The call rests on the fitted dose curve; in most records, active means well fitted curve in the direction sought with a large enough effect; inconclusive means small, poorly fitted or top-dose-only effect, or another doubt; inactive means no such curve, though single readings can be large; an effect the other way counts as inactive or inconclusive. Potency means the concentration at half of the fitted maximal effect.

SMILES | KB-3-1 tox | KB-V1 MDR tox | ATXN2 expr inh | TGFb SMAD3 inh | HepG2 tox | ATXN viability
Cc1ccc(C(=O)Nc2c(C)nc3ccccn3c2=O)cc1C | · | · | · | -19.0% | -20.2% | ·
CSc1ncccc1C(=O)NCCN1Cc2ccccc2OC(c2ccccc2F)C1 (centres undefined) | · | · | · | · | · | i
COCCn1c(C)cc(C(=O)CSc2nnnn2C2CCCC2)c1C | · | · | 14.1µM* | -19.2% | -6.4% | i
COc1ccc(CCNC(=O)c2cc(C(=O)c3cc(Cl)ccc3O)cn(CCc3ccc(OC)cc3)c2=O)cc1 | i | 2.59µM* | -3.6% | ? | 2.4% | i
CCSc1oc(-c2ccc(F)cc2)nc1S(=O)(=O)c1ccc(C)cc1 | · | · | · | -26.9% | -6.6% | ·
CCc1ccc(/C=C(/C#N)c2nc(-c3ccc(C)cc3)cs2)cc1 | i | ? | -2.7% | 11.1% | -26.9% | ·
CC[C@H](C)Cc1cn([C@@H](CCCCN)C(=O)NCCCCCCCCCCC(=O)N2CCNCC2)nn1 | i | ? | 2.4% | 19.1% | -2.1% | i
O=C(NN=Cc1c(O)ccc2ccccc12)c1ccncc1 | i | 0.461µM* | ? | ? | -10.2% | i
CCCCCc1cc(=O)oc2c(C(CCN3CCCC(C)C3)c3ccc(OC)cc3)c(OC)cc(OC)c12 (centres undefined) | ? | i | ? | ? | 11.2µM* | ·
C=CCN(C(=O)CCc1ccccc1OC)c1nc(-c2ccc(S(C)(=O)=O)cc2)cs1 | i | i | 6.1% | 0.9% | 4.47µM* | i
CCOC(=O)c1cnc2ccc(OCC)cc2c1N1CCN(c2ccccc2F)CC1 | i | ? | 0.0% | 11.2µM* | -27.3% | ?
Clc1nc(CN2CCCCC2)nc2sc3c(c12)CCCC3 | i | i | · | 25.1µM* | -38.8% | ?
Cc1ccc([N+](=O)[O-])cc1S(=O)(=O)Nc1cccc(S(=O)(=O)Nc2ccccc2C(=O)O)c1 | · | · | 2.6% | 11.4% | 18.1% | i
COc1ccccc1N1CCN(C(=O)c2cccc(S(=O)(=O)N3c4ccccc4CC3C)c2)CC1 (centres undefined) | i | 3.66µM* | ? | ? | -13.9% | ?
N#C/C(=C/c1ccc(N2CCOCC2)o1)c1ccc(Br)cc1 | ? | 18.4µM* | -0.8% | 165.9% | -47.1% | i
COc1ccc(P(=O)(COc2ccc([N+](=O)[O-])cc2)c2ccc(OC)cc2)cc1 | i | 4.11µM* | 7.3% | 0.7% | -20.1% | i
O=C(c1ccc(Cl)c(S(=O)(=O)NCc2ccccc2)c1)N1CCN(c2ccccn2)CC1 | i | 4.11µM* | -18.6% | -24.5% | 5.5% | ?
Cc1sc2ccccc2[n+]1CCCCI | i | i | · | 1.5% | -11.5% | ·
CCOC(=O)c1c(NC(=O)/C=C/C(=O)O)sc(C)c1-c1ccc(C(C)(C)C)cc1 | i | ? | -12.5%[11.3 µM] | ? | 12.6µM* | ?
CC1=C(C(=O)N(C)C)CC(CC(=O)NCCCCc2ccccc2)C(=O)N1CCC1=CCCCC1 (centres undefined) | i | i | -18.5% | ? | -101.3% | ?
COC(=O)c1ccc(NC(=O)C(=O)N2CCN(C(=S)Nc3ccc(C)cc3)CC2)cc1 | i | i | -5.8% | 7.7% | 21.2% | i
Cc1ccc(-c2ccc(=O)n(CC(=O)Nc3ccc(F)c(Cl)c3)n2)cc1C | i | i | 7.1% | -4.2% | -0.8% | i

Compound activity from PubChem.
